Screening data (PubChem)
Pf growth 96h: P. falciparum growth inhibition at 96 hour, primary screen for plastid delayed-death inhibitors; P. falciparum luciferase reporter growth, 96 h; Potency, µM (highest dose often 28.7 µM), usual class: inhibitors; actives 6.9% (n = 320,000); AID 504834; active = well fitted inhibition curve with a large enough effect; inconclusive = small, poorly fitted or top-dose-only effect, or another doubt; inactive = no such curve, though single readings can be large or run the other way
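Erythrocytes infected with luciferase-expressing P. falciparum were dispensed at 2% hematocrit and 0.05% parasitemia (final), then incubated with compounds 96 hours at 37 C in 5% CO2. Luminescence after detection reagent addition reported growth.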
CHX counter: affects cycloheximide protein synthesis inhibition readout, counter-screen | max response, % | actives 12% (n = 300,000) | cell reporter, cycloheximide protein synthesis inhibition counterscreen | AID 2314; in the data active = max response mostly above about 13%, no sharp cut-off; inactive = mostly below about 14%; note: read at 38.3 µM for the half of the compounds with a filed dose
Shiga inhibitor: Shiga toxin inhibition; inhibition, % at 38.7 µM; Vero cells, Shiga toxin protein synthesis inhibition reporter; actives 9.2% (n = 290,000); in the data active = inhibition mostly above about 28%, no sharp cut-off; inactive = mostly below about 43%
NS1 inh: blocks influenza NS1 protein function. AID 2326. actives 0.4% (n = 270,000). Potency, µM (highest dose often 46.1 µM); note: actives are rising curves; nearly all actives have a fitted effect of over 50% in size
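Read-out: OD600 growth recovery of NS1-expressing budding yeast. Cells grown overnight at 30C in -URA glucose medium, washed, resuspended and diluted 1:100 in 2% galactose assay medium, pH 6.0. Same strain lacking NS1 served as positive control.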
Pf growth 48h: inhibits P. falciparum growth in the first generation, 48 h; P. falciparum luciferase growth in erythrocytes, 48 h; Potency, µM (titrated, usually from 28.7 µM), hits mostly inhibitors; actives 5.9% (n = 310,000); AID 504832; active = well fitted inhibition curve with a large enough effect; inconclusive = small, poorly fitted or top-dose-only effect, or another doubt; inactive = no such curve, though single readings can be large or run the other way
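Luciferase-expressing parasites in RBCs, 2% Hct / 0.1% parasitemia final; RPMI 1640 + 0.5% Albumax; 37 C, 5% CO2, one generation; luminescence read-out, lower signal = inhibition.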
SARS PLP yeast: blocks SARS-CoV papain-like protease in a yeast assay. AID 485353. Potency, µM (doses to about 32.9 µM), hits mostly activators. actives 0.19% (n = 330,000). S. cerevisiae expressing SARS-CoV PLpro, growth rescue; note: nearly all actives have a fitted effect of over 55% in size
Each line names hits and unclear results; the compound was inactive in the other large screens. Hits are enriched below; roughly 21% of the tested compounds scored in any of these assays. Unless noted, calls come from the whole dose curve.

CCOc1cccc(CNCCO)c1OCc1ccc(Cl)cc1Cl	Pf growth 96h inconclusive, Pf growth 48h inconclusive
CCO[C@@H]1OC(C(=O)N2CCN(Cc3ccc4c(c3)OCO4)CC2)=C[C@H](C)[C@H]1CCCO	Pf growth 96h inconclusive, Pf growth 48h inconclusive
O=C(CN1C(=O)/C(=C/c2cccc(Br)c2)SC1=S)NCCCN1CCOCC1	none
CN1CCc2ccc3c4c2[C@]1(C)Cc1cccc(c1-4)OCO3	none (no result: Pf growth 96h, NS1 inh, Pf growth 48h, SARS PLP yeast)
COc1ccc(/C=N\Nc2ccccn2)c(OC)c1	CHX counter 39
CCOC(=O)CSc1nnnn1-c1cc(OC)c(Cl)cc1OC	Pf growth 48h inconclusive
O=C(CCSc1nnnn1-c1ccccc1)N1CCOCC1	Shiga inhibitor 36 (no result: Pf growth 96h)
N#C/C(=C\c1ccc(N2CCCC2)c([N+](=O)[O-])c1)c1nc2ccccc2[nH]1	CHX counter 50, Shiga inhibitor 112, Pf growth 48h inconclusive
COc1ccc(Br)cc1C(=O)Nc1cccc(NC(=O)c2ccco2)c1	none
COC(=O)[C@]1(C)N[C@H](CN(C)C(=O)Nc2ccc(OC)cc2)[C@@H]2C(=O)N(C)C(=O)[C@@H]21	none (no result: Pf growth 96h, CHX counter, Shiga inhibitor, NS1 inh, Pf growth 48h)
CC(=O)Oc1cccc(C(=O)Nc2ccc(NC(=O)c3cccs3)cc2)c1	CHX counter 42, Shiga inhibitor 163
COCCn1c(COC)nc2ccccc21	none
CCn1nc(C(=O)OCC(=O)c2cc(C)n(Cc3cccs3)c2C)c2ccccc2c1=O	CHX counter 72, Shiga inhibitor 66
COC(=O)c1ccc(NC(=O)C2C3CCC(C3)C2C(=O)O)cc1 (stereo unspecified)	none (no result: SARS PLP yeast)
O=C(CCn1nnc2ccccc21)Nc1nnc(COc2ccc(F)cc2)s1	Pf growth 96h 9.28µM
Cc1ccc(/C=N/Nc2ncnc3nc[nH]c23)cc1	CHX counter 38, Shiga inhibitor 147
COc1cccc(/C=C2\Oc3cc(OCC(=O)N4CCCC4)ccc3C2=O)c1OC	Pf growth 96h 10µM, CHX counter 15, Pf growth 48h 13µM
COc1cc(OC)c(OC)cc1/C=C1/C(=O)N=C(N)N1C	none (no result: NS1 inh)
COc1ccccc1OCCn1c(C)c(C=O)c2ccccc21	Pf growth 96h inconclusive, Pf growth 48h inconclusive
O=C(/C=C/c1ccccc1)Nc1nnc(-c2ccco2)o1	none
O=C(CNC(=O)c1ccco1)Nc1ccc(Br)cc1	CHX counter 45, Shiga inhibitor 61
O=C(Nc1ccc(F)cc1)C1COc2ccccc2O1 (stereo unspecified)	CHX counter 20
COc1cccc(OCc2cc(/C=N/Nc3ccc(C(=O)O)cc3)ccc2OC)c1	CHX counter 41, Shiga inhibitor 53
CCCCOC(=O)c1cccc(NC(=O)CCC(=O)O)c1	Pf growth 96h inconclusive
O=C(NCC(c1ccco1)N1CCc2ccccc21)C(=O)Nc1ccccc1 (stereo unspecified)	Pf growth 96h inconclusive, Pf growth 48h 1.3µM (no result: CHX counter, Shiga inhibitor, NS1 inh)
COc1ccc(N=N/C(=C\O)C(=O)c2ccco2)cc1	CHX counter 39.6, Shiga inhibitor 83.5 (no result: NS1 inh)
CCn1c(N)nc2c1c(=O)n(C)c(=O)n2C	none
O=C(Nc1sc2c(c1C(=O)NC1CCCCC1)CCC2)c1ccco1	none (no result: SARS PLP yeast)
Cc1nnc(SCC(=O)Nc2nccs2)o1	Pf growth 96h 13.1µM, Pf growth 48h inconclusive
c1ccc2c(c1)nc(Nc1ccc(N3CCCCC3)cc1)c1nncn12	CHX counter 15
CCC(=O)Nc1sc2c(c1C#N)CC(C)(CC)OC2 (stereo unspecified)	Pf growth 96h inconclusive
CC1Sc2ccc(S(=O)(=O)CCC(=O)Nc3ccccn3)cc2NC1=O (stereo unspecified)	Pf growth 96h 9.3µM
CCC1=NN2C(=N)/C(=C/c3ccc(OS(=O)(=O)c4ccccc4)cc3)C(=O)N=C2S1	Pf growth 96h inconclusive, Pf growth 48h inconclusive
O=C(COc1ccccc1[N+](=O)[O-])N/N=C/c1cccc(OC(=O)c2ccc3c(c2)OCO3)c1	Pf growth 96h inconclusive, CHX counter 93, Shiga inhibitor 95
Cn1c2ccccc2c(=O)c2c(=O)n(-c3ccccc3)c(-c3ccc(C(C)(C)C)cc3)nc21	Pf growth 96h 2.6µM, Pf growth 48h 1.9µM
Cc1ccccc1NC(=O)Nc1cccs1	Pf growth 96h inconclusive
O=C(Nc1ccc(Oc2ccc(NC(=O)Nc3ccccc3Cl)cc2)cc1)Nc1ccccc1Cl	Pf growth 96h 1.5µM, Pf growth 48h 1.9µM
